Results as given in the supplement of paper PMC12350171.
Structures can show the parent of a compound that is named as a salt. A number with no mark means an inactive call.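 Rule for the calls: active = normalised median growth AUC below 0.1 of DMSO control; inactive = AUC 0.1 or higher.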

Columns and labels:
Experiment in all cases: growth AUC normalised to DMSO control (median) (fraction of control); higher = less growth inhibition, active = hit call of the paper
Conditions in all cases: 20 µM
P. vulgatus RND KO = tested on: P. vulgatus RND KO
Method in brief: (§1)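 In 96-well plates of mGAM seeded at OD578 0.01, strains that had been passaged twice overnight without oxygen were exposed to approved-drug library compounds at 20 μM with 1% DMSO. Hourly OD578 readings were taken for 24 h in an anaerobic incubator. The trapezoidal-rule area under the curve, with curves truncated at entry into stationary phase, was expressed relative to same-plate vehicle wells as the median of three biological replicates.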

P. vulgatus WT = tested on: P. vulgatus WT
Method in brief: as §1

[1] = tested on: S. enterica typhimurium WT
Method in brief: as §1

[2] = tested on: S. enterica typhimurium tolC KO
Method in brief: as §1
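Note: active when median AUC fell below 0.1.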

| SMILES | growth AUC normalised to DMSO control (P. vulgatus RND KO) | growth AUC normalised to DMSO control (P. vulgatus WT) | growth AUC normalised to DMSO control [1] | growth AUC normalised to DMSO control [2] |
| --- | --- | --- | --- | --- |
| N[C@@H](CCC(=O)N[C@@H](CS)C(=O)NCC(=O)O)C(=O)O [Glutathione] | 0.996 | 1 | 1 | 0.956 |
| CC(=O)Oc1ccc(C(=C2CCCCC2)c2ccc(OC(C)=O)cc2)cc1 [Cyclofenil] | 0.903 | 0.904 | 0.997 | 0.972 |
| COc1ncnc(NS(=O)(=O)c2ccc(N)cc2)c1OC [Sulfadoxine] | 0.981 | 0.982 | 0.99 | 0.993 |
| CC(C)Cc1ccc(CC(=O)O)cc1 [Ibufenac] | 1.06 | 1.06 | 1.01 | 0.981 |
| CCOC(=O)OC(C)OC1=C(C(=O)Nc2ccccn2)N(C)S(=O)(=O)c2ccccc21 (stereo unspecified) [Ampiroxicam] | 0.999 | 0.988 | 1 | 0.986 |
| CNCC[C@@H](Oc1cccc2ccccc12)c1cccs1 [(R)-Duloxetine hydrochloride] | 1.02 | 0.993 | 0.999 | 0.929 |
| CCCCc1oc2ccc(NS(C)(=O)=O)cc2c1C(=O)c1ccc(OCCCN(CCCC)CCCC)cc1 [Dronedarone hydrochloride] | 1.01 | 1.03 | 1 | 1 |
| CC(=O)Oc1c(C)cccc1C(=O)O [Cresopirine] | 0.998 | 0.986 | 0.998 | 0.986 |
| C[C@H]1COc2c(N3CCN(C)CC3)c(F)cc3c(=O)c(C(=O)O)cn1c23 [Levofloxacin] | 0.014 (active) | 0.0149 (active) | 0.00504 (active) | 0.00559 (active) |
| CCOc1ccccc1C(N)=O [Ethenzamide] | 1.02 | 1.03 | 1 | 1 |
| Cc1ccnc2c1NC(=O)c1cccnc1N2C1CC1 [Nevirapine] | 0.995 | 1.01 | 1 | 1 |
| Nc1ccc(S(=O)(=O)Nc2cnc3ccccc3n2)cc1 [Sulfaquinoxaline sodium salt] | 1.01 | 1.04 | 0.985 | 1 |
| O=C(O)COc1nn(Cc2ccccc2)c2ccccc12 [Bendazac] | 0.998 | 1.02 | 1 | 0.987 |
| CC(C)c1ccc2oc3nc(N)c(C(=O)O)cc3c(=O)c2c1 [Amlexanox] | 1.02 | 1.01 | 0.996 | 0.971 |
| CCOCC(O)COc1ccc(NC(=O)CC[S+](C)C)cc1 (stereo unspecified) [Suplatast Tosylate] | 0.998 | 1.01 | 1 | 1 |
| CCCCCCOc1ccccc1C(N)=O [Exalamide] | 1.01 | 1.04 | 1 | 0.917 |
| Nc1nc(CC(=O)Nc2ccc(CCNC[C@H](O)c3ccccc3)cc2)cs1 [Mirabegron] | 1 | 0.989 | 0.991 | 1 |
| CC(C)c1cc2c(cc1S(=O)(=O)O)[C@@]1(C)CCC[C@@](C)(C(=O)O)[C@@H]1CC2 [Ecabet sodium] | 1.01 | 1.02 | 1.01 | 0.988 |
| CCCCC1=NC2(CCCC2)C(=O)N1Cc1ccc(-c2ccccc2-c2nnn[nH]2)cc1 [Irbesartan] | 0.985 | 1 | 1.01 | 0.987 |
| CCN1CCN(c2cc3c(cc2F)c(=O)c(C(=O)O)cn3C2CC2)CC1 [Enrofloxacin] | 0.0121 (active) | 0.0049 (active) | 0.00541 (active) | 0.00221 (active) |
| O=C(NCCCN1CCOCC1)c1ccc(Cl)cc1 [Eprobemide] | 1.04 | 1.03 | 1.01 | 1 |
| CNC(=O)OCc1cccc(COC(=O)NC)n1 [Pyricarbate] | 1.03 | 1.08 | 1.01 | 0.999 |

| SMILES | growth AUC normalised to DMSO control (P. vulgatus RND KO) | growth AUC normalised to DMSO control (P. vulgatus WT) | growth AUC normalised to DMSO control [1] | growth AUC normalised to DMSO control [2] |
| --- | --- | --- | --- | --- |
| OC[C@H]1O[C@@H](n2cnc3cncnc32)[C@H](O)[C@@H]1O [Nebularine] | 0.991 | 0.997 | 1 | 0.997 |
| CCCCC(=O)N(Cc1ccc(-c2ccccc2-c2nnn[nH]2)cc1)[C@H](C(=O)O)C(C)C [Valsartan] | 1.04 | 1.02 | 1.02 | 1.02 |
| Cc1cccc(C)c1NC(=O)CC12CCCN1CCC2 [Pilsicainide Hydrochloride] | 1.05 | 1.09 | 1 | 1 |
| COc1ccc(C(=O)CC(=O)c2ccc(C(C)(C)C)cc2)cc1 [Avobenzone] | 0.939 | 0.911 | 0.992 | 0.976 |
| CO/N=C1\CN(c2nc3c(cc2F)c(=O)c(C(=O)O)cn3C2CC2)CC1CN (stereo unspecified) [Gemifloxacin mesylate] | 0.0152 (active) | 0.0136 (active) | 0.0112 (active) | 0.0027 (active) |
| O=C(O)C[C@H](O)C[C@H](O)/C=C/c1c(C2CC2)nc2ccccc2c1-c1ccc(F)cc1 [Pitavastatin calcium] | 0.983 | 1 | 1.01 | 0.999 |
| N[C@@H]1CCCCN(c2c(F)cc3c(=O)c(C(=O)O)cn(C4CC4)c3c2Cl)C1 [Besifloxacin hydrochloride] | 0.0164 (active) | 0.0175 (active) | 0.00618 (active) | 0.00833 (active) |
| COc1ccc(C(=O)c2ccc(C)cc2)c(O)c1 [Mexenone] | 0.999 | 1 | 1 | 0.931 |
| C[C@H](N[C@@H](CCc1ccccc1)C(=O)O)C(=O)N1CCC[C@H]1C(=O)O [Enalaprilat dihydrate] | 0.99 | 0.986 | 0.992 | 0.995 |
| COc1ccc2cc1Oc1ccc(cc1)C[C@H]1c3c(cc4c(c3Oc3cc5c(cc3OC)CCN(C)[C@@H]5C2)OCO4)CCN1C [Cepharanthine] | 0.999 | 0.973 | 1.02 | 0.998 |
| CC(C)(CO)[C@@H](O)C(=O)NCCC(=O)NCCSSCCNC(=O)CCNC(=O)[C@H](O)C(C)(C)CO [D-Pantethine] | 1.01 | 1.01 | 1 | 1 |
| O=c1oc2cc(O)ccc2s1 [Tioxolone] | 1.02 | 1.02 | 0.989 | 0.999 |
| CS(=O)(=O)CCNCc1ccc(-c2ccc3ncnc(Nc4ccc(OCc5cccc(F)c5)c(Cl)c4)c3c2)o1 [Lapatinib] | 1.03 | 1.03 | 1 | 0.99 |
| O=[N+]([O-])c1ccc(O)c2ncccc12 [Nitroxoline] | 0.0544 (active) | 0.0282 (active) | 0.237 | 0.169 |
| Cc1nc(=O)c2cc(CN(C)c3ccc(C(=O)N[C@@H](CCC(=O)O)C(=O)O)s3)ccc2[nH]1 [Raltitrexed] | 1.04 | 0.997 | 1 | 0.991 |
| COc1c(-c2ccc3cc(NS(C)(=O)=O)ccc3c2)cc(-n2ccc(=O)[nH]c2=O)cc1C(C)(C)C [Dasabuvir] | 0.831 | 0.827 | 1 | 0.94 |
| CN1CCC(=C2c3ccccc3CCc3cccnc32)CC1 [Azatadine maleate] | 0.998 | 0.987 | 1 | 0.993 |
| O=C(O)c1cc(=O)[nH]c(=O)[nH]1 [Orotic acid] | 0.976 | 0.993 | 1 | 1.01 |
| CC1=NN(c2ccccc2)C(=O)C1 [Edaravone] | 0.998 | 1.01 | 1 | 0.982 |
| COc1c(O)cc2c(c1O)[C@@H]1O[C@H](CO)[C@@H](O)[C@H](O)[C@H]1OC2=O [Bergenin] | 1.04 | 1.01 | 1.02 | 0.995 |
| C[N+](C)(C)C[C@H](O)CC(=O)[O-] [Levocarnitine] | 0.998 | 1.04 | 0.998 | 1 |
| OC[C@H]1O[C@@H](c2ccc(Cl)c(Cc3ccc(O[C@H]4CCOC4)cc3)c2)[C@H](O)[C@@H](O)[C@@H]1O [Empagliflozin] | 1.02 | 1.04 | 1.01 | 0.992 |
